# Source: PubChem BioAssay (NCATS)
# Records with an inconclusive call do not appear. The source made the active and inactive calls. The call rests on the fitted dose curve; in most records, active means well fitted curve in the direction sought with a large enough effect; inconclusive means small, poorly fitted or top-dose-only effect, or another doubt; inactive means no such curve, though single readings can be large; an effect the other way counts as inactive or inconclusive.
# Legend:
# [1] = qHTS of pediatric cancer cell lines to identify multiple opportunities for drug repurposing: Primary screen for SK-N-MC cells (AID 1347093); further: potency means the concentration at half of the fitted maximal effect
# How it was run: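 Metabolically active cells were quantified by ATP-dependent luminescence (CellTiter-Glo, 15 min at room temperature) following 48 h treatment. Cells had been plated at 500-1,000 per well and settled for 5 h beforehand.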
# [2] = qHTS of pediatric cancer cell lines to identify multiple opportunities for drug repurposing: Primary screen for Saos-2 cells (AID 1347097); further: nearly all actives have a fitted effect of over 40% in size; further: potency means the concentration at half of the fitted maximal effect
# How it was run: (§1)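 Cells plated at 500-1,000/well in growth medium, compounds added after 5 h. MIPE tested at 11 points (from 0.78 nM), NPC at 8 points (from 0.59 nM). CellTiter-Glo luminescence after 48 h; concentration-response curves from primary screen.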
# [3] = qHTS of pediatric cancer cell lines to identify multiple opportunities for drug repurposing: Primary screen for LAN-5 cells (AID 1347100); further: potency means the concentration at half of the fitted maximal effect
# How it was run: (§2)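 Viability after 48 h compound treatment at 37C, 500-1,000 cells/well, read as ATP luminescence with CellTiter-Glo. Primary screens used 11-point (MIPE, 0.78 nM-46 µM) or 8-point (NPC, 0.59 nM-46 µM) final concentrations; follow-up screens used 11-point dilutions.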
# [4] = qHTS of pediatric cancer cell lines to identify multiple opportunities for drug repurposing: Primary screen for BT-12 cells (AID 1347101); further: nearly all actives have a fitted effect of over 25% in size; further: potency means the concentration at half of the fitted maximal effect
# How it was run: (§3)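 Cells (500-1,000/well) rested 5 h, then received compounds for 48 h; metabolically active cells were measured by CellTiter-Glo luminescence. Final concentrations spanned up to 46 µM (MIPE, 11-point) or 0.59 nM-46 µM (NPC, 8-point) in primary screens, 11-point in follow-ups.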
# [5] = qHTS of pediatric cancer cell lines to identify multiple opportunities for drug repurposing: Primary screen for Rh18 cells (AID 1347102); further: nearly all actives have a fitted effect of over 65% in size; further: potency means the concentration at half of the fitted maximal effect
# How it was run: as §2
# [6] = qHTS of pediatric cancer cell lines to identify multiple opportunities for drug repurposing: Primary screen for OHS-50 cells (AID 1347103); further: nearly all actives have a fitted effect of over 40% in size; further: potency means the concentration at half of the fitted maximal effect
# How it was run: as §3
# [7] = qHTS of pediatric cancer cell lines to identify multiple opportunities for drug repurposing: Primary screen for RD cells (AID 1347104); further: nearly all actives have a fitted effect of over 55% in size; further: potency means the concentration at half of the fitted maximal effect
# How it was run: as §1
# [8] = qHTS of pediatric cancer cell lines to identify multiple opportunities for drug repurposing: Primary screen for DAOY cells (AID 1347090); further: nearly all actives have a fitted effect of over 55% in size; further: potency means the concentration at half of the fitted maximal effect
# How it was run: (§4)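 Viability measured as metabolically active cells via CellTiter-Glo luminescence following 48 hours of compound exposure, 11-point dilutions in confirmatory testing. 500-1,000 cells/well plated 5 hours before dosing; controls were DMSO and 2.3 µM bortezomib.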
# [9] = qHTS of pediatric cancer cell lines to identify multiple opportunities for drug repurposing: Primary screen for A673 cells (AID 1347092); further: nearly all actives have a fitted effect of over 45% in size; further: potency means the concentration at half of the fitted maximal effect
# How it was run: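 Cell viability of A673 measured by CellTiter-Glo ATP luminescence after 48 hours compound exposure. Dilution series spanned 0.78 nM to 46 µM (MIPE, 11-point) or 0.59 nM to 46 µM (NPC, 8-point); bortezomib 2.3 uM positive control.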
# [10] = qHTS of pediatric cancer cell lines to identify multiple opportunities for drug repurposing: Primary screen for U-2 OS cells (AID 1347096); further: nearly all actives have a fitted effect of over 50% in size
# How it was run: as §2
# [11] = qHTS of pediatric cancer cell lines to identify multiple opportunities for drug repurposing: Primary screen for NB1643 cells (AID 1347099); further: nearly all actives have a fitted effect of over 50% in size
# How it was run: as §1
# [12] = qHTS of pediatric cancer cell lines to identify multiple opportunities for drug repurposing: Primary screen for TC32 cells (AID 1347089); further: nearly all actives have a fitted effect of over 60% in size
# How it was run: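 Luminescent ATP read-out (CellTiter-Glo) of metabolically active TC32 cells after 48 h exposure. Concentration-response curves came from 11-point (MIPE, 0.78 nM–46 µM) or 8-point (NPC, 0.59 nM–46 µM) primary titrations; follow-up used 11 points.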
# [13] = qHTS of pediatric cancer cell lines to identify multiple opportunities for drug repurposing: Primary screen for BT-37 cells (AID 1347094); further: potency means the concentration at half of the fitted maximal effect
# How it was run: as §1
# [14] = qHTS of pediatric cancer cell lines to identify multiple opportunities for drug repurposing: Primary screen for NB-EBc1 cells (AID 1347095); further: potency means the concentration at half of the fitted maximal effect
# How it was run: as §1
# [15] = qHTS of pediatric cancer cell lines to identify multiple opportunities for drug repurposing: Primary screen for SK-N-SH cells (AID 1347098); further: nearly all actives have a fitted effect of over 65% in size; further: potency means the concentration at half of the fitted maximal effect
# How it was run: as §3
# [16] = qHTS of pediatric cancer cell lines to identify multiple opportunities for drug repurposing: Primary screen for MG 63 (6-TG R) cells (AID 1347105); further: nearly all actives have a fitted effect of over 50% in size; further: potency means the concentration at half of the fitted maximal effect
# How it was run: as §1
# [17] = qHTS of pediatric cancer cell lines to identify multiple opportunities for drug repurposing: Primary screen for SJ-GBM2 cells (AID 1347091); further: potency means the concentration at half of the fitted maximal effect
# How it was run: as §4
smiles,measurement,setting,value
CCN(CC)CCOc1ccc(C(O)(Cc2ccc(Cl)cc2)c2ccc(C)cc2)cc1 (centres undefined),Potency,[1],21.1 µM (active)
same,Potency,[2],16.8 µM (active)
same,Potency,[3],21.1 µM (active)
same,Potency,[4],11 µM (active)
same,Potency,[5],23.7 µM (active)
same,Potency,[6],15.5 µM (active)
same,Potency,[7],21.1 µM (active)
CCCCCCCCCCOCC(O)CN (centres undefined),Potency,[8],inactive
same,Potency,[9],21.1 µM (active)
same,Potency,[10],inactive
same,Potency,[11],inactive
same,Potency,[5],23.7 µM (active)
same,Potency,[6],30.9 µM (active)
CCCC(=O)O[C@]1(C(=O)CO)CC[C@H]2[C@@H]3CCC4=CC(=O)CC[C@]4(C)[C@H]3[C@@H](O)C[C@@]21C,Potency,[12],inactive
same,Potency,[9],inactive
same,Potency,[1],inactive
same,Potency,[13],inactive
same,Potency,[14],inactive
same,Potency,[10],inactive
same,Potency,[15],inactive
same,Potency,[11],inactive
same,Potency,[3],inactive
same,Potency,[4],inactive
same,Potency,[5],inactive
same,Potency,[7],inactive
same,Potency,[16],inactive
CC1=C(C(=O)OC(C)C)C(c2cccc([N+](=O)[O-])c2)C(C(=O)OC2CN(C(c3ccccc3)c3ccccc3)C2)=C(N)N1 (centres undefined),Potency,[9],13.3 µM (active)
same,Potency,[1],6.68 µM (active)
same,Potency,[2],21.1 µM (active)
same,Potency,[7],23.7 µM (active)
CC(=O)N(O)CCCCCNC(=O)CCC(=O)N(O)CCCCCNC(=O)CCC(=O)N(O)CCCCCN,Potency,[8],8.41 µM (active)
same,Potency,[9],inactive
same,Potency,[13],12.3 µM (active)
same,Potency,[10],inactive
same,Potency,[2],inactive
same,Potency,[15],5.45 µM (active)
same,Potency,[4],12.3 µM (active)
same,Potency,[6],13.8 µM (active)
CCCCCCCCCCCCCCCC[N+](C)(C)CC,Potency,[8],13.3 µM (active)
same,Potency,[17],18.8 µM (active)
same,Potency,[9],1.06 µM (active)
same,Potency,[1],2.66 µM (active)
same,Potency,[13],13.8 µM (active)
same,Potency,[2],13.3 µM (active)
same,Potency,[15],12.2 µM (active)
same,Potency,[4],2.76 µM (active)
same,Potency,[5],0.473 µM (active)
same,Potency,[6],0.692 µM (active)
same,Potency,[7],13.3 µM (active)
same,Potency,[16],26.6 µM (active)
COC1=CC(=O)C[C@@H](C)[C@]12Oc1c(Cl)c(OC)cc(OC)c1C2=O,Potency,[17],21.1 µM (active)
same,Potency,[14],11.9 µM (active)
same,Potency,[10],inactive
same,Potency,[11],inactive
same,Potency,[7],inactive
CCCCCCCCCCCCCCCC[N+](C)(C)CCN(Cc1ccc(OC)cc1)c1ncccn1,Potency,[9],16.8 µM (active)
same,Potency,[1],13.3 µM (active)
same,Potency,[13],24.6 µM (active)
same,Potency,[2],15 µM (active)
same,Potency,[15],27.3 µM (active)
same,Potency,[3],23.7 µM (active)
same,Potency,[5],13.3 µM (active)
same,Potency,[6],6.92 µM (active)
COc1ccc(CN2CCN(C(c3ccc(F)cc3)c3ccc(F)cc3)CC2)c(OC)c1OC,Potency,[8],inactive
same,Potency,[9],21.1 µM (active)
same,Potency,[15],21.7 µM (active)
same,Potency,[11],inactive
same,Potency,[6],13.8 µM (active)
same,Potency,[16],inactive
CCOc1ccc2nc3cc(N)ccc3c(N)c2c1,Potency,[17],inactive
same,Potency,[9],26.6 µM (active)
same,Potency,[13],15.5 µM (active)
same,Potency,[14],inactive
same,Potency,[15],15.4 µM (active)
same,Potency,[11],inactive
same,Potency,[4],11 µM (active)
same,Potency,[6],inactive
same,Potency,[7],23.7 µM (active)
CN(C(=O)CN(CCO)CC(=O)N(C)C(C)(C)Cc1ccccc1)C(C)(C)Cc1ccccc1,Potency,[8],inactive
same,Potency,[9],inactive
same,Potency,[10],inactive
same,Potency,[4],12.3 µM (active)
same,Potency,[6],17.4 µM (active)
same,Potency,[7],inactive
same,Potency,[16],inactive
NC(=NCCCCCCN=C(N)/N=C(\N)Nc1ccc(Cl)cc1)/N=C(\N)Nc1ccc(Cl)cc1,Potency,[8],21.1 µM (active)
same,Potency,[9],21.1 µM (active)
same,Potency,[2],26.6 µM (active)
same,Potency,[15],7.7 µM (active)
same,Potency,[4],9.78 µM (active)
same,Potency,[7],26.6 µM (active)
Oc1c(I)cc(I)c2cccnc12,Potency,[10],inactive
same,Potency,[11],inactive
same,Potency,[5],inactive
Oc1ccc(Cl)c2cccnc12,Potency,[17],inactive
same,Potency,[10],inactive
same,Potency,[15],8.64 µM (active)
same,Potency,[3],21.1 µM (active)
same,Potency,[4],5.5 µM (active)
